Among the test systems are DU-145 prostate; K-562 leukemia; MALME-3M melanoma; MDA-MB-231 breast; RXF 393 renal; SF-268 CNS; SF-295 CNS; SF-539 CNS; UACC-257 melanoma; M14 melanoma; HCT-15 colon; HT29 colon; SNB-75 CNS; SNB-19 CNS; U251 CNS; PC-3 prostate; SK-MEL-5 melanoma; UACC-62 melanoma; LOX IMVI melanoma; SK-MEL-28 melanoma.
Assay in all cases: NCI-60 one-dose screen, 48 h (100 = growth as untreated, 0 = no growth, -100 = all killed)
Holding throughout (settings): 10 µM unless noted

Compounds without any hit were thinned out: in the full panel of roughly 83,000, 20% have a hit.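 Plates (96-well) were seeded with cells, treated with compound at one concentration, and incubated for 48 hours before percent growth was determined.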 A number with no mark means an inactive call. The source made the active and inactive calls. Rule for the calls: active = growth percent below 10; inactive = the rest.

As to `O=C(N/N=C/c1ccsc1)c1[nH]c2ccc(Br)cc2c1-c1ccccc1`, the growth in the assay with DU-145 prostate was -26.4% (active); in the assay with K-562 leukemia, 4.77% (active); with MALME-3M melanoma, -72.5% (active); in the assay on MDA-MB-231 breast, -69.9% (active); in the assay on RXF 393 renal, -47.5% (active); with SF-268 CNS, -56.1% (active). The growth in the assay on SF-295 CNS is -87.5% (active); in the assay on SF-539 CNS, -95.5% (active); with UACC-257 melanoma, -51.9% (active); in the assay on M14 melanoma it was -73.8% (active); in the assay on HCT-15 colon, -62.8% (active); in the assay on HT29 colon, -62.8% (active). The growth with SNB-75 CNS is -32.3% (active); in the assay on SNB-19 CNS, -41.5% (active); with U251 CNS, -89.1% (active); in the assay with PC-3 prostate, -26.1% (active); in the assay with SK-MEL-5 melanoma, -97.2% (active); in the assay with UACC-62 melanoma, -91.6% (active). Besides, the growth in the assay with LOX IMVI melanoma is -100% (active); in the assay with SK-MEL-28 melanoma it was -87.4% (active).
As for `O=C(c1ccc(Cl)cc1)C1[C@H](c2ccccc2Cl)[C@@H](c2ccccc2)NC12C(=O)Nc1ccc(Cl)cc12` (stereo not given in full), the growth was -28.5% (active) in the assay with DU-145 prostate; -45.1% (active) with K-562 leukemia; -39.5% (active) in the assay with MALME-3M melanoma; -96.1% (active) in the assay on MDA-MB-231 breast; -93.1% (active) with RXF 393 renal; -36.6% (active) with SF-268 CNS. The growth was -85.9% (active) in the assay on SF-295 CNS; -78.4% (active) in the assay on SF-539 CNS; -15.5% (active) in the assay on UACC-257 melanoma; -82.9% (active) with M14 melanoma; -81% (active) in the assay with HCT-15 colon; -81.6% (active) with HT29 colon. Further, the growth with SNB-75 CNS is -16.4% (active); in the assay with SNB-19 CNS, -28.4% (active); in the assay on U251 CNS, -73.3% (active); in the assay with PC-3 prostate, -24.8% (active); in the assay with SK-MEL-5 melanoma it was -98.1% (active); in the assay with UACC-62 melanoma, -59.9% (active). In addition, the figures for the growth in the assay with LOX IMVI melanoma and with SK-MEL-28 melanoma were -100% (active) and -80.1% (active), respectively.
On to `COC(=O)c1cc(C(=O)C(C)(C)C)n2c3ccccc3c3ccccc3c12`, for which the growth with DU-145 prostate was 97.4%; with K-562 leukemia, 77.1%; in the assay on MALME-3M melanoma, 109%; in the assay with MDA-MB-231 breast, 79.4%; in the assay with RXF 393 renal, 91.3%; in the assay with SF-268 CNS, 103%. The growth was 93.5% in the assay with SF-295 CNS; 96.7% in the assay with SF-539 CNS; 117% in the assay on UACC-257 melanoma; 96.7% in the assay with M14 melanoma; 65.6% with HCT-15 colon; 99.4% in the assay with HT29 colon. Also, the growth is 84.1% with SNB-75 CNS; 109% with SNB-19 CNS; 97% with U251 CNS; 59.2% with PC-3 prostate; 88.6% in the assay with SK-MEL-5 melanoma; 66.7% in the assay with UACC-62 melanoma. For the same compound, the growth in the assay on LOX IMVI melanoma is 91.1%; in the assay with SK-MEL-28 melanoma it was 99.2%.
Take `N#CC1=C(c2cccs2)Nc2c(c(-c3ccccc3)nn2-c2ccccc2)C12C(=O)Nc1ccc(Br)cc12` (stereo not given): the growth is 31.5% in the assay with DU-145 prostate; 2.75% (active) in the assay on K-562 leukemia; -18.7% (active) in the assay with MALME-3M melanoma; -34% (active) in the assay on MDA-MB-231 breast; -39.7% (active) in the assay on RXF 393 renal; 15.7% with SF-268 CNS. Further, the growth with SF-295 CNS was -37.3% (active); with SF-539 CNS, -62.4% (active); with UACC-257 melanoma it was 35.8%; with M14 melanoma it was -72.1% (active); in the assay with HCT-15 colon, -6.66% (active); in the assay with HT29 colon, -32.8% (active). The growth with SNB-75 CNS was -39.5% (active); in the assay with SNB-19 CNS, 7.99% (active); in the assay on U251 CNS, -47.8% (active); in the assay on PC-3 prostate it was -3.33% (active); with SK-MEL-5 melanoma, 0.371% (active); in the assay with UACC-62 melanoma, -52.3% (active). Moreover, the growth with LOX IMVI melanoma is -11.3% (active); in the assay with SK-MEL-28 melanoma, -69.6% (active).
As for `CC(C)C[C@H](NC(=O)CNC(=O)C[C@H]1O[C@@H]2OC3(C)CC[C@H]4[C@H](C)CC[C@@H]([C@H]1C)[C@@]24O3)B(O)O`, the growth was 42% with DU-145 prostate; 8% (active) with K-562 leukemia; -71.9% (active) in the assay with MALME-3M melanoma; -80.9% (active) in the assay on MDA-MB-231 breast; -78.5% (active) in the assay on RXF 393 renal; -22.4% (active) in the assay with SF-268 CNS. Besides, the growth is -61.3% (active) in the assay on SF-295 CNS; -93.6% (active) in the assay on SF-539 CNS; -52.1% (active) with UACC-257 melanoma; -45.8% (active) with M14 melanoma; 33.1% with HCT-15 colon; -43.6% (active) with HT29 colon. Moreover, the growth is -34.8% (active) in the assay on SNB-75 CNS; 28.2% in the assay on SNB-19 CNS; 17.4% with U251 CNS; 9.34% (active) in the assay with PC-3 prostate; -87.6% (active) in the assay with SK-MEL-5 melanoma; -81.2% (active) with UACC-62 melanoma. Further, the growth in the assay with LOX IMVI melanoma is -83.6% (active); with SK-MEL-28 melanoma, -34.4% (active).
Regarding `CC1=C(C(=O)Nc2ccccc2)C(c2cccc3ccccc23)n2c(nc3ccccc32)N1` (stereo not given), the growth was 29% with DU-145 prostate; 82.9% in the assay with K-562 leukemia; 43.8% in the assay with MALME-3M melanoma; 53.8% in the assay on MDA-MB-231 breast; 13.9% in the assay with RXF 393 renal; 19.8% in the assay on SF-268 CNS. Besides, the growth in the assay on SF-295 CNS is 32.2%; in the assay on SF-539 CNS it was 43.8%; in the assay with UACC-257 melanoma it was 45.1%; in the assay with M14 melanoma, 65.7%; in the assay on HCT-15 colon, 64.6%; in the assay with HT29 colon, 40.5%. The growth in the assay with SNB-75 CNS was -63% (active); in the assay with SNB-19 CNS it was 20.2%; with U251 CNS, 25%; with PC-3 prostate it was 31.3%; with SK-MEL-5 melanoma, 82.6%; with UACC-62 melanoma it was 66.8%. For the same compound, the figures for the growth in the assay on LOX IMVI melanoma and with SK-MEL-28 melanoma were 53.5% and 70%, respectively.
In the case of `O=C(NC(=S)N1CCN(c2ncnc3c2cnn3-c2ccccc2)CC1)c1ccc(Br)cc1`, the growth in the assay on DU-145 prostate is 87.3%; with K-562 leukemia it was 61.4%; with MALME-3M melanoma it was 53.4%; in the assay with MDA-MB-231 breast it was 75.4%; in the assay with RXF 393 renal, 69.1%; in the assay on SF-268 CNS, 58.5%. For the same compound, the growth is 48.3% in the assay on SF-295 CNS; -17.5% (active) in the assay on SF-539 CNS; 88.7% in the assay on UACC-257 melanoma; 83.1% in the assay with M14 melanoma; 58.3% in the assay on HCT-15 colon; 86.4% in the assay on HT29 colon. Moreover, the growth in the assay on SNB-75 CNS was 7.89% (active); in the assay on SNB-19 CNS, 46.6%; with U251 CNS, 56.5%; with PC-3 prostate it was 64.8%; in the assay with SK-MEL-5 melanoma, 75%; in the assay with UACC-62 melanoma it was 60.6%. The values for the growth in the assay on LOX IMVI melanoma and in the assay with SK-MEL-28 melanoma were 41.1% and 77.1%, respectively.
Regarding `C#CCCCNCCNc1ccnc2cc(Cl)ccc12`, the growth is 74.5% in the assay with DU-145 prostate; 19.9% in the assay on K-562 leukemia; 88.8% in the assay on MALME-3M melanoma; 66.3% with MDA-MB-231 breast; 36.2% in the assay with RXF 393 renal; 87.7% with SF-268 CNS. In addition, the growth is 48.2% in the assay on SF-295 CNS; -13.9% (active) in the assay on SF-539 CNS; 0.503% (active) in the assay on UACC-257 melanoma; 61.3% with M14 melanoma; 43.5% in the assay with HCT-15 colon; 25.7% with HT29 colon. Besides, the growth in the assay with SNB-75 CNS was 100%; in the assay with SNB-19 CNS, 101%; with U251 CNS, 84.3%; in the assay with PC-3 prostate, 73.1%; with SK-MEL-5 melanoma, 45.9%; in the assay with UACC-62 melanoma, 73.5%. Moreover, the growth was 40.1% in the assay with LOX IMVI melanoma and 79% in the assay on SK-MEL-28 melanoma.

The record behind these values is PubChem BioAssay (NCI).
